# Bioassay records (PubChem)
# D1 allo mod – D1 CRE-luciferase signal change, two-sided – cell-based, HEK293 D1, dopamine EC30, D1 allosteric modulator project, primary screen. D(1A) dopamine receptor (Homo sapiens), P21728. dopamine EC30 potentiation; actives deviate in either direction. B-score at 10 µM. hit rate 5.9% among 58,000;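 active = luminescence count or its row- and column-corrected plate score outside the 99.7% band of the plate's sample wells, on either side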
# M1 agonist – M1 muscarinic receptor agonists, primary screen, CHO-M1 cells, Fluo-4 calcium, agonist mode; B-score at 10 µM; Muscarinic acetylcholine receptor M1; Fluo-4 calcium fluorescence; stronger effect = higher value; hit rate 3% among 64,000;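 active = fluorescence rise, raw or as B-score row- and column-corrected plate score, outside the 99.7% band of its plate's samples, either direction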
# Htt clearance – clearance of mutant huntingtin inclusions, primary screen, imaging, HeLa Exon1htt(103Q)mCFP, confocal imaging. inhibition, % at 1.5 µM. hit rate 0.42% among 47,000. aggregate imaging; zero = plate's median compound well. AID 853, 2007;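 active = inhibition of aggregate fluorescence above about 70%, also judged a hit by eye on the cell image, limit read from the data, passing the limit was not always enough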;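 also: cells exposed to compound for three days before fixation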
# WNV NS2B-NS3 inh – inhibitors of WNV NS2B-NS3 protease, primary screen, biochemical, fluorogenic substrate. Genome polyprotein (West Nile virus), P06935. fluorogenic substrate Ex360/Em465; stronger effect = lower value. z-score (test concentration not listed). hit rate 0.18% among 65,000. AID 577, 2007; in the data active = z-score below about -3
# M1 antag – antagonists of rat M1 muscarinic receptor; B-score at 10 µM; CHO-M1 cells, Fluo-4 calcium, ACh EC80 antagonist mode; stronger effect = lower value; Muscarinic acetylcholine receptor M1 (Rattus norvegicus), P08482; hit rate 3.4% among 64,000;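 active = calcium fluorescence response, raw or row-and-column corrected B-score, differing from the plate sample mean either way at a set confidence level, mostly lower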
# Target sequence (P08482 whole entry, looked up): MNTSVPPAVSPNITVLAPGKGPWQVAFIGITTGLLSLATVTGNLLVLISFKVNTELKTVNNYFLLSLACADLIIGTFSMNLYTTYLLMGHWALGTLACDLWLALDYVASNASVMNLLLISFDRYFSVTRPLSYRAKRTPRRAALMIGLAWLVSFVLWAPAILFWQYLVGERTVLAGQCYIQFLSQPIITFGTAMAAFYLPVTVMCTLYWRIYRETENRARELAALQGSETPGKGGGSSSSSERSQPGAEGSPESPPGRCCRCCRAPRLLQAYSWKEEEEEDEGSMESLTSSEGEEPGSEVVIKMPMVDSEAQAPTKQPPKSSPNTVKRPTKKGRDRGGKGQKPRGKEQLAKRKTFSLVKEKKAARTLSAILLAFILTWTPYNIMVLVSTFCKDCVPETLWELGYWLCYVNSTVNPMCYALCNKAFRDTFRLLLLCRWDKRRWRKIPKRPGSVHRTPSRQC
# M1 antag confirm – rat M1 muscarinic receptor antagonists, confirmation, CHO cells, Fluo-4 calcium, duplicate; shares compounds with M1 antag; ACh EC80 antagonism; stronger effect = lower value; calcium response (max-min fluorescence) at 10 µM; hit rate 43% among 1,700; AID 677, 2007;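 active = calcium response below the same-plate mean of wells given acetylcholine alone at its 80%-effect dose, minus 3 SD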;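 also: raw fluorescence intensity difference in arbitrary instrument units and not normalized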
# mGluR4 antag – human mGluR4 response to M1 antagonist hits, M1 allosteric modulator project, cell-based, antagonist mode, secondary assay 1. shares compounds with M1 antag. CHO-mGluR4 calcium flux, Fluo-4 fluorescence, glutamate EC80; stronger effect = lower value. fluorescence response (max-min) at 10 µM. hit rate 0.9% among 1,700. AID 678, 2007;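 active = fluorescence response below the plate's average for near-maximal glutamate wells, less 3 SD of those wells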;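 also: raw unnormalized fluorescence span taken in the window right after glutamate addition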
# Starred values were filed as active, the others as inactive; · = no result shown. An excerpt weighted towards active compounds, which were near 8.9% of everything screened.
SMILES,D1 allo mod,M1 agonist,Htt clearance,WNV NS2B-NS3 inh,M1 antag,M1 antag confirm,mGluR4 antag
CCN(c1ccccc1)S(=O)(=O)c1ccc(F)c(C(=O)O)c1,-0.14,0.3,·,0.48,0.021,·,·
CCN1CCN(c2ncnc3c2cnn3-c2ccc(C)cc2C)CC1,-0.31,-0.61,·,1.2,1.5,·,·
C=CCNC1=C(Cl)C(=O)N(c2ccccc2Cl)C1=O,0.36,-1.3,-23,-0.12,-0.02,·,·
CCC(c1nnnn1Cc1ccco1)N(Cc1ccccc1OC)Cc1cc2cc(C)ccc2[nH]c1=O (stereo not given),0.8,0.65,50,-2,-2.2*,590,201
O=C(COC(=O)CCNS(=O)(=O)c1ccc(Cl)cc1)NCc1ccco1,-0.12,1.4,6,-1.3,-2.8*,612,240
c1ccc(CCNc2ncnc3nc[nH]c23)cc1,-0.26,-1.1,-8,-0.48,-1.1,·,·
CCCCCCN=C(C)C1=C(O)C(C(=O)OC)C(C)(C)CC1=O (stereo not given),-0.44,0.8,·,-0.55,-0.56,·,·
CCN(CC)C(=O)CN(C#N)c1nc(NC(C)C)nc(NC(C)C)n1,·,0.32,·,1.4,-0.005,·,·
CS(=O)(=O)N(CC(=O)O)c1ccc2c(c1)OCO2,0.67,-0.035,-48,1.4,-4.1*,655,254
Cc1cc(C)n2nc(CC(=O)NC3CCCCCC3)nc2n1,-1.1,0.47,34,-0.42,-0.093,·,·
CCCCOc1ccc(NC2=NC3(CCCC3)N=C(N)N2)cc1,-4.2,0.22,·,-0.32,-3*,477*,226
Cc1ccc2c(c1)nnn2C1CCN(S(=O)(=O)c2ccc(C(=O)N(C)C)cc2)CC1,·,·,·,0.75,·,·,·
O=C(CSCc1cnn(-c2ccccc2)c1-n1cccc1)NCCN1CCOCC1,·,-0.079,·,0.09,-2.7*,520*,160
Cc1cc(Cn2ccnc2)c(C)cc1Cn1ccnc1,0.21,-0.41,·,0.24,-2*,559,266
CCOc1c(C#N)c(C#N)c2nc(C)cc(C)n12,1.5,-0.86,-91,0.74,-1.4,·,·
CC(C)CC(=O)N1CCN(S(C)(=O)=O)CC1,-0.86,-0.12,35,-1,-3.6*,594,238
O=C(O)c1cc(-c2cccs2)nc2cc3c(cc12)OCCO3,·,-0.83,·,3.1,-0.77*,686,220
CCc1ccc(N2C(=O)C3ON(c4ccccc4)C(c4ccco4)C3C2=O)cc1 (stereo not given),0.18,-0.9,·,1.5,0.75,·,·
Cc1csc(SCc2nc3sc4c(c3c(=O)[nH]2)CCC4)n1,2.3,-0.57,-26,1.8,-0.087,·,·
O=C(NCCN1CCCC1)c1ccc2c(c1)N(Cc1ccc(F)cc1)C(=O)c1ccccc1S2=O (stereo not given),·,0.013,·,-0.67,-1.1*,505,244
CN(C)c1ccc(C2OC(=O)C(C)(C)C(=O)C2(C)C)cc1 (stereo not given),·,·,3,·,·,·,·
O=C(Cn1cnc2ccccc21)OCC(=O)N1CCc2ccccc2C1,-0.093,-1.2,·,-0.3,-1.7*,598,221
CCOc1ccc(NC(=O)c2oc3ccccc3c2NC(=O)C2CC2)cc1,-0.39,-0.06,·,1.5,0.049,·,·
O=C(CCNC(=O)c1ccc(Br)o1)NCc1ccccn1,-0.42,0.074,-35,0.29,-7.7*,648,144*
CC1N=C2c3ccccc3N=C(SCc3cc(=O)n4ccccc4n3)N2C1=O (stereo not given),1.4,0.06,·,-0.21,-2.9,·,·
O=C(NC1=NCCS1)c1cccc(S(=O)(=O)N2CCCCC2)c1,-0.12,-0.3,0,0.75,0.28,·,·
Cc1cccc(N2CC(C(=O)Nc3ccc4c(c3)OCO4)CC2=O)c1C (stereo not given),-0.72,-0.23,32,0.38,-0.22,·,·
COc1ccc(C(=O)Nn2c(SCC(=O)NCC3CCCO3)nc3ccccc3c2=O)cc1 (stereo not given),-5.4*,-0.79,-3,-0.41,-6.9*,575,229
CC(C(=O)c1ccccc1)n1cnc2ccccc2c1=O (stereo not given),0.075,-0.26,-24,-1.2,-10*,608,209
